Assay results: PubChem BioAssay AID1053133 (Broad Institute, 2014)
About 10 (0.01%) of roughly 89,000 compounds were called active. Inconclusive results (about 10%) are left out. No stated cut-off is given here; in the data, active means activity change below about -37% (passing the limit was not always enough); inconclusive means no clear call, values can overlap the other calls; tested in A549 cells. The list is a sample of the results.

Test: blocks a specific stage of Vaccinia orthopoxvirus infection, primary screen, cell-based, single point (AID 1053133)
Conditions: Vaccinia-infected cells, mCherry/Venus stage reporter fluorescence, stronger effect = lower value, concentration not given here; activity change (Venus): measured here: Venus reporter, other viral stage

SMILES | activity change (Venus) [%] | activity change (mCherry)
N#Cc1cccc(-c2ccc([C@H]3[C@@H](CO)N[C@@H]3CNC(=O)C3CCC3)cc2)c1 | -1.58 | -4.87% (inactive)
COc1ccc2c3c(n(C)c2c1)[C@H](CO)N(CC1CCCCC1)CC31CCN(Cc2nccs2)CC1 | -17.6 | -20.4% (inactive)
C/C=C/c1ccccc1[C@H]1[C@@H](C#N)N(C(=O)Cc2ccccn2)[C@@H]1CO | -12.5 | -21.2% (inactive)
CCNC(=O)[C@H]1[C@H](CO)[C@H]2Cn3c(cccc3=O)[C@@H]1N2Cc1cc(F)ccc1F | 15.1 | 12.8% (inactive)
O=C(C[C@@H]1CC[C@@H]2[C@H](COC[C@H](O)CN2C(=O)c2ccc3c(c2)OCO3)O1)NC1CCCC1 | 4.69 | 7.59% (inactive)
C[C@@H]1CCCCO[C@H](CN(C)S(=O)(=O)c2ccc(Cl)cc2)[C@H](C)CN([C@@H](C)CO)C(=O)c2cc(NS(=O)(=O)c3cn(C)cn3)ccc2O1 | 3.71 | 0.869% (inactive)
CNC(=O)C[C@@H]1CC[C@@H]2[C@H](COC[C@H](O)CN2Cc2ccc(C(F)(F)F)cc2)O1 | 3.54 | 4.2% (inactive)
Cc1noc(C)c1S(=O)(=O)N(C)C[C@@H]1OCCCC[C@@H](C)Oc2ccc(NC(=O)Nc3ccccc3)cc2C(=O)N([C@H](C)CO)C[C@@H]1C | 5.28 | 12.8% (inactive)
CC=Cc1ccc2n(c1=O)C[C@@H]1[C@@H](CO)[C@H](C(=O)NCc3cccc(OC)c3)N[C@H]21 (mixture of isomers) | 12.7 | 3.42% (inactive)
C/C=C/c1cnc2c(c1)C(=O)N([C@H](C)CO)C[C@H](C)[C@@H](CN(C)S(=O)(=O)c1ccccc1F)O2 | -1.53 | -5.68% (inactive)
COCC(=O)Nc1ccc2c(c1)C(=O)N(C)C[C@H](OC)[C@@H](C)CN(CCc1ccccc1)[C@@H](C)CO2 | -0.0268 | -4.99% (inactive)
O=C(C[C@@H]1C[C@@H]2c3cc(NC(=O)Nc4ccccc4F)ccc3O[C@@H]2[C@H](CO)O1)NCCc1ccccc1 | 7.27 | 9.1% (inactive)
CCCC(=O)N1CC2(C1)CN(C(=O)Nc1cccc(F)c1)[C@@H](CO)c1c2c2ccc(OC)cc2n1C | -2.53 | 2.16% (inactive)
COCC(=O)Nc1ccc2c(c1)C(=O)N(C)[C@@H]1CC[C@H](CC(=O)NCC3CC3)O[C@@H]1CO2 | 8.99 | 16% (inactive)
COc1ccc2c3c([nH]c2c1)[C@@H](CO)N(C(=O)Cc1ccccc1)CC31CCN(C)CC1 | -13.2 | -7.54% (inactive)
C[C@H](CO)N1C[C@H](C)[C@H](CN(C)C(=O)C2CCOCC2)Oc2ncc(-c3ccccc3F)cc2C1=O | 6.04 | 8.11% (inactive)
